In all, about 1,000 compounds went through this assay and about 230 (23%) were called active. Roughly 1% stayed inconclusive and do not appear here. The rule behind the calls is not given here. The list shows a part of the results. Entries with a potency or affinity are not part of this list.

Chain of Long-chain-fatty-acid--AMP ligase FadD28 (Mycobacterium tuberculosis (strain ATCC 25618 / H37Rv)) (P9WQ59 whole entry, looked up): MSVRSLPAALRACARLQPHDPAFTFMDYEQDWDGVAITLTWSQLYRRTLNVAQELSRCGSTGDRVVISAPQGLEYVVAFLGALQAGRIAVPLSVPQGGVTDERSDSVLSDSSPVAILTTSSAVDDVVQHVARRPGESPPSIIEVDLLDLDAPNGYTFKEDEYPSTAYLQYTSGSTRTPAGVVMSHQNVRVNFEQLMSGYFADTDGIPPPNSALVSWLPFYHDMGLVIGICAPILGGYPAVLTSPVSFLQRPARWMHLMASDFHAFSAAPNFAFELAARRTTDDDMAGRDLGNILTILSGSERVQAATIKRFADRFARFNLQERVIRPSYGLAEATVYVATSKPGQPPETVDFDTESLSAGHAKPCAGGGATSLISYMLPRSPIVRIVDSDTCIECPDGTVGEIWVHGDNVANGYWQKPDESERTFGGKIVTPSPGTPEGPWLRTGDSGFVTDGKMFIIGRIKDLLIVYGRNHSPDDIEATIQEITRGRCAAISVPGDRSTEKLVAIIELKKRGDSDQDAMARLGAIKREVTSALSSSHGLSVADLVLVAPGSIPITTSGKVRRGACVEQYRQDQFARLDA

The test has as its target Long-chain-fatty-acid--AMP ligase FadD28 (Mycobacterium tuberculosis (strain ATCC 25618 / H37Rv)) (UniProt P9WQ59). The test is described as follows: inhibitors of FadD28 bisubstrate probe binding, dose response, biochemical, fluorescence polarization, cherry-pick (AID 624273). The note with it: series mostly up to 50 µM.
For `O=C(O)c1cc(N/N=C/c2c[nH]c3ccccc23)ccc1Cl`, the call was inactive.

On to `O=C(O)c1ccc(N/N=C/C2=Cc3ccccc3OC2)cc1`, for which the compound was classed as inactive.

As for `COc1ccc(Cl)cc1NC(=S)N(Cc1ccc(C(=O)O)cc1)Cc1ccc(OC)c(OC)c1`, the outcome was inactive.

As for `CC(=O)Nc1sc(N/N=C\c2ccccc2)nc1-c1cccs1`, the outcome was inactive.

As for `CN1CCCC(C(=O)c2ccc(-c3ccccc3)cc2)C1` (stereo unspecified), the call was inactive.

In the case of `COc1cc(C(C)=O)ccc1OC(=O)N(C)c1ccccc1`, the result was inactive.

For `Cc1ccc(S(=O)(=O)N2CCN(C(=O)COC(=O)Cc3cccc(C(F)(F)F)c3)CC2)c(C)c1`, the call was inactive.

Turning to `Cc1c(N=Cc2c(O)n(CCc3ccc(F)cc3)c(=O)[nH]c2=O)c(=O)n(-c2ccccc2)n1C`, the compound was called inactive.

Take `Cc1ccc(C)c(C(O)c2ncc(-c3ccccc3F)[nH]2)c1` (stereo unspecified): the compound was classed as inactive.

Regarding `CC1=C(C(=O)OCc2ccccc2)C(c2ccccc2Cl)NC(=O)N1C` (stereo unspecified), the result was inactive.

In the case of `OC1(c2ccccc2)c2ccccc2-c2ncccc21` (stereo unspecified), the call was inactive.

`COc1ccc(Cn2c(O)c(C=Nc3ccccc3C(=O)O)c3ccccc3c2=O)cc1`: the compound was classed as inactive.

`O=C(CNC(=S)N(Cc1ccccc1)Cc1cccnc1)N1CCOCC1`: the call was inactive.

As to `CC(C=NNc1ccc([N+](=O)[O-])cn1)=Cc1ccccc1`, the outcome was inactive.

In the case of `Fc1ccc(-n2cc(-c3ccccc3)c3c(N4CCOCC4)ncnc32)cc1`, the compound was classed as inactive.

Regarding `FC(F)(F)c1cccc(NC(=S)N2CCN(c3ccccn3)CC2)c1`, the outcome was inactive.

With `O=C(NNc1ccc(C2CCCCC2)cc1)C(O)(c1ccccc1)c1cccs1` (stereo unspecified), the compound was classed as inactive.

Regarding `O=C(Cc1c(F)cccc1Cl)NC1CCN(Cc2ccccc2)CC1`, the compound was called inactive.

In the case of `Cc1[nH]c2ccccc2c1C(=O)CN1CCSCC1`, the call was inactive.

For the compound `O=C(O)c1[nH]c2ccccc2c1C(c1cccc(O)c1)c1c(C(=O)O)[nH]c2ccccc12`, the compound was classed as inactive.

Consider `COc1ccc(OC)c(C2CC(=O)Nc3c2c(=O)[nH]c2ncnn32)c1` (stereo unspecified), for which the compound was classed as inactive.

In the case of `CC(Oc1ccc(Cl)cc1Cl)c1nc(-c2ccc(NC(=O)c3ccco3)cc2)no1` (stereo unspecified), the compound was called inactive.

For `O=c1[nH]c(=S)[nH]c(O)c1/C=C1\C=Nc2ccccc21`, the outcome was inactive.

Take `CCOC(=O)C(O)(C1C(=O)CC(C)(C)CC1=O)C(F)(F)F` (stereo unspecified): the compound was called inactive.

Consider `O=C1CC(c2cc(F)ccc2F)c2cc3c(cc2N1)CCC3` (stereo unspecified), for which the call was inactive.

Turning to `OC1(c2ccc3c(c2)OCO3)CCN(Cc2ccccn2)CC1`, the outcome was inactive.

On to `C[C@@H]1CN([C@H](C)CO)C(=O)c2cc(NC(=O)Nc3ccc(C(F)(F)F)cc3)ccc2O[C@H]1CN(C)C(=O)Nc1ccc(F)cc1`, for which the compound was classed as inactive.

As for `CCN(C(=O)CSc1nnc(SC)s1)c1c(N)n(Cc2ccccc2)c(=O)[nH]c1=O`, the compound was classed as inactive.

In the case of `O=C(CCCCn1c(=O)c2ccccc2n(CC(=O)Nc2ccc(F)cc2)c1=O)NCc1ccco1`, the compound was called inactive.

For the compound `CCN(CC)S(=O)(=O)c1cc(C(=O)Nc2cc(Cl)ccc2N2CCN(C)CC2)ccc1Cl`, the result was inactive.

As for `CCCCCCCCCCCCCCCCCCNc1ccn(C2OC(COP(=O)(O)OCC3OC(n4cc(F)c(=O)[nH]c4=O)CC3O)C(O)C2O)c(=O)n1` (stereo unspecified), the compound was called inactive.

Take `S=C(Nc1ccccc1)N1CCN(c2ccc(N3CCOCC3)nn2)CC1`: the compound was called inactive.

Take `COc1ccccc1CN1CCN(C(=O)c2ccco2)CC1`: the outcome was inactive.

For the compound `N#CC1(NC(=O)COC(=O)C2=COCCO2)CCCCC1`, the outcome was inactive.

For the compound `COc1cc(/C=C2\C(=O)ON=C2c2ccccc2)cc(Br)c1O`, the outcome was inactive.

With `Cc1ccccc1-c1cc(C(=O)N2CCCC2)c2ccccc2n1`, the result was inactive.

For the compound `CC(=O)Nc1cnc(-c2ccc(O)cc2C)cn1`, the call was inactive.

For the compound `CCOc1ccc(CNC(=O)CCc2cn(C)c3ccccc23)cc1OC`, the call was inactive.

`O=C(c1cc2cc(F)ccc2[nH]1)N1CCc2ccccc2C1`: the compound was called inactive.

`COc1ccc(NC(=O)c2ccccc2NS(C)(=O)=O)cc1OC`: the compound was classed as inactive.

As to `COc1ccc(-c2coc3c(C(=O)Nc4cccc(C(C)=O)c4)cccc23)c(C)c1`, the result was inactive.

`CCN(CC(=O)Nc1c(F)cccc1F)C(=O)Cc1ccccc1`: the call was inactive.

In the case of `N#CC1=C(N)OC2=C(C(=O)CCC2)C1c1cc2c(cc1Cl)OCO2` (stereo unspecified), the result was inactive.

For the compound `COc1ccc(-c2coc3cc(O[C@@H]4O[C@H](CO)[C@@H](O)[C@H](O)[C@H]4O)ccc3c2=O)cc1`, the compound was called inactive.

On to `Cc1ccc(OCc2n[nH]c(=S)n2-c2ccc(Br)cc2)cc1`, for which the compound was called inactive.

`Cc1ccc2c(c1)N(C(=O)NC1CCCCC1)C(C)(C)CC2C` (stereo unspecified): the compound was classed as inactive.

`COc1ccc(S(=O)(=O)N2CCCCCC2)cc1NC(=O)c1ccccc1S(C)(=O)=O`: the outcome was inactive.

In the case of `Cc1cc(NCC(=O)Nc2ccc(C)c(S(=O)(=O)N3CCOCC3)c2)ccc1Br`, the outcome was inactive.

As for `COc1cc([N+](=O)[O-])ccc1NC(=S)NC(=O)CC(C)(C)C`, the result was inactive.

For the compound `COc1ccc(-n2nnnc2SCC(=O)Nc2ccccc2N2CCOCC2)cc1OC`, the compound was called inactive.

As for `Cc1ccc(NC(=O)COC(=O)c2cccc(OC(F)F)c2)cc1S(=O)(=O)N1CCCCC1`, the result was inactive.

Consider `Cc1ccc(C(=O)N2CCCC2)cc1S(=O)(=O)N1CCOCC1`, for which the call was inactive.

`O=C(Nc1ccc(NC(=O)c2cc([N+](=O)[O-])ccc2N2CCOCC2)cc1)c1cccs1`: the compound was called inactive.

Consider `O=C(c1cc(COc2ccc3c(c2)CCCC3)on1)N1CCCC1`, for which the result was inactive.

Regarding `O=C(c1cccc(C(F)(F)F)c1)N1CCN(CCc2ccccc2)CC1`, the compound was called inactive.

As for `Cc1[nH]n(-c2ccc(Cl)cc2)c(=O)c1C=Nc1ccc(S(=O)(=O)N2CCOCC2)cc1`, the call was inactive.

For `O=C(Cn1cc(S(=O)(=O)Cc2cccc([N+](=O)[O-])c2)c2ccccc21)N1CCOCC1`, the result was inactive.

`COC(=O)c1cc(S(=O)(=O)Nc2ccsc2C(=O)OC)oc1C`: the outcome was inactive.

Take `Cc1nnc(SCC(=O)Nc2ccc(F)cc2)n(N)c1=O`: the compound was classed as inactive.

For `O=C1/C(=C/c2ccco2)SC(=S)N1CCC(=O)N1CCCCC1CCO` (stereo unspecified), the result was inactive.

With `N#Cc1ccccc1NC(=O)CNc1ccc(Cl)c(C(F)(F)F)c1`, the call was inactive.

On to `COc1cc2c(cc1OC)C(=O)C(Br)CC2` (stereo unspecified), for which the outcome was inactive.

As to `O=C(O)CSC(C(=O)Nc1ccc(C(F)(F)F)cc1)c1ccccc1` (stereo unspecified), the call was inactive.

Take `COCc1[nH][nH]c(=O)c1C=Nc1ccc(C(F)(F)F)cc1`: the compound was classed as inactive.

As to `NS(=O)(=O)c1ccc(NC(=O)c2ccc3c(c2)OCO3)cc1`, the compound was called inactive.

Take `Cc1nonc1C(=O)N/N=C/c1ccc([N+](=O)[O-])o1`: the result was inactive.

Values taken from PubChem BioAssay AID624273 (Broad Institute, 2012).
